Measured values published in the supplement of paper PMC11732987, “Enantioselective OTUD7B fragment discovery through chemoproteomics screening and high-throughput optimisation” (Communications Chemistry, 2025).

Compound: OC1CN(Cc2sccc12)C(=O)CCl
Experiment: log2 ratio of Biotin-Ahx-Ub-VS probe labelling (compound/DMSO); higher = less target engagement, active = hit call of the paper (q ≤ 0.05, log2 ratio ≤ -1)
Conditions: compound concentration: 50uM; treatment time: 3 h
Experimental: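 Round 2 competitive ABPP in HEK293T lysate. Purified HTC-D2B compounds were tested at 50 and 200 µM for 3 h, followed by Biotin-Ahx-Ub-VS enrichment and diaPASEF LC-MS/MS. Values are the average log2 ratio (compound/DMSO) from an unpaired t-test (n=3 treated, n=26 DMSO).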

UniProt Q13107, sequence (Q13107 whole entry): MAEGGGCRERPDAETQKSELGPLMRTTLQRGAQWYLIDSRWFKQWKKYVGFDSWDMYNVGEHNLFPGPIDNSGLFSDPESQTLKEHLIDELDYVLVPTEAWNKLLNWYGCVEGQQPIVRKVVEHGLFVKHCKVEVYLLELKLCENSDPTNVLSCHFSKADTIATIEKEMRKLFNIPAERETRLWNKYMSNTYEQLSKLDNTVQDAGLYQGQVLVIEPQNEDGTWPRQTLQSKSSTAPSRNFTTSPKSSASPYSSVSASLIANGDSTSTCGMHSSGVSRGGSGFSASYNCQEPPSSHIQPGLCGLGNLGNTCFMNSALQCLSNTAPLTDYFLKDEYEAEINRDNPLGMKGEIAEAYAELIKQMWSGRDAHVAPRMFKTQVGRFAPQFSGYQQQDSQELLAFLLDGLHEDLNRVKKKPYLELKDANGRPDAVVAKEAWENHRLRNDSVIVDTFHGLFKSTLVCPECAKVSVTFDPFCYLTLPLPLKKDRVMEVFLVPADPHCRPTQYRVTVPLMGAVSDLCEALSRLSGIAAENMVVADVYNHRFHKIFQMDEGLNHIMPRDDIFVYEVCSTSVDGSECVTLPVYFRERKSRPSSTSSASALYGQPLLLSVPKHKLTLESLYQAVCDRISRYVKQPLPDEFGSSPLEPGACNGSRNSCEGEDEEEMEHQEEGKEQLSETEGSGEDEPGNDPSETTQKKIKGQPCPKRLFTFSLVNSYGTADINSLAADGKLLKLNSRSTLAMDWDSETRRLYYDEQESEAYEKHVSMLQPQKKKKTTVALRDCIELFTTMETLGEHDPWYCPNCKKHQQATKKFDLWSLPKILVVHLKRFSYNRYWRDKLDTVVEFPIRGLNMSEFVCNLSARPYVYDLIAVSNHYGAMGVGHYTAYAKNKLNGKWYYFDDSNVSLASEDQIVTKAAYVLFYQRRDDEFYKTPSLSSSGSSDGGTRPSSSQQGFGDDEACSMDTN
UniProt Q70EL2, sequence (Q70EL2 whole entry): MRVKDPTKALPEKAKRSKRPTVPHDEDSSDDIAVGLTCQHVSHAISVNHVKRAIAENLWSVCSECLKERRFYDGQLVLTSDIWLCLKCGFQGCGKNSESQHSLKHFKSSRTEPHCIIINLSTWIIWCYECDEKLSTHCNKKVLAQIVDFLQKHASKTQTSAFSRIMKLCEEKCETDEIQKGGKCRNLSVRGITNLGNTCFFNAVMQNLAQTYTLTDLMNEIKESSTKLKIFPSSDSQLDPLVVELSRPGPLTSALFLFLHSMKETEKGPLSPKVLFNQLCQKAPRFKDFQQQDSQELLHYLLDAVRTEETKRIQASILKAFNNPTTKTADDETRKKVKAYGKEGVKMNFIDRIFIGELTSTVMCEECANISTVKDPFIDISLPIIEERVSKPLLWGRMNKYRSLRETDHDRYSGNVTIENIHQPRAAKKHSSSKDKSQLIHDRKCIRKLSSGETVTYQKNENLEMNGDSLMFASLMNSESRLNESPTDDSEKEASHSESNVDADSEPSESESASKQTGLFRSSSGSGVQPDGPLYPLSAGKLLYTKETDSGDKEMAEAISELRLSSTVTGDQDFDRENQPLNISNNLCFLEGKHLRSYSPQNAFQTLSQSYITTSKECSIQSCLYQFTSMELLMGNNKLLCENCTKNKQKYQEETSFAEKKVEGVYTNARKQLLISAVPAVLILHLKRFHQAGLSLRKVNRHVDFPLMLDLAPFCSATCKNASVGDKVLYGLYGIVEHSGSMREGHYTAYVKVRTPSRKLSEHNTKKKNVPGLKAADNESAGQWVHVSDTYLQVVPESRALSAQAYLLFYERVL
UniProt P62068, sequence (P62068 whole entry): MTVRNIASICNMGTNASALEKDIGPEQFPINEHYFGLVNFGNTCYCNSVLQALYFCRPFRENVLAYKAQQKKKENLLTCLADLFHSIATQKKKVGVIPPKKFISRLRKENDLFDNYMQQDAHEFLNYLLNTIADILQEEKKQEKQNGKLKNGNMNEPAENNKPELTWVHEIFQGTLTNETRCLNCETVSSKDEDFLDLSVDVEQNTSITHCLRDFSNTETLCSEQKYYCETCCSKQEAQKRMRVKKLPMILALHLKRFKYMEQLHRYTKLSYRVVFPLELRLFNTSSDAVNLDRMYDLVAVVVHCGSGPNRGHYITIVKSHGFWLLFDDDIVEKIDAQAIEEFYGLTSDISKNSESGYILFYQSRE
UniProt Q14694, sequence (Q14694 whole entry): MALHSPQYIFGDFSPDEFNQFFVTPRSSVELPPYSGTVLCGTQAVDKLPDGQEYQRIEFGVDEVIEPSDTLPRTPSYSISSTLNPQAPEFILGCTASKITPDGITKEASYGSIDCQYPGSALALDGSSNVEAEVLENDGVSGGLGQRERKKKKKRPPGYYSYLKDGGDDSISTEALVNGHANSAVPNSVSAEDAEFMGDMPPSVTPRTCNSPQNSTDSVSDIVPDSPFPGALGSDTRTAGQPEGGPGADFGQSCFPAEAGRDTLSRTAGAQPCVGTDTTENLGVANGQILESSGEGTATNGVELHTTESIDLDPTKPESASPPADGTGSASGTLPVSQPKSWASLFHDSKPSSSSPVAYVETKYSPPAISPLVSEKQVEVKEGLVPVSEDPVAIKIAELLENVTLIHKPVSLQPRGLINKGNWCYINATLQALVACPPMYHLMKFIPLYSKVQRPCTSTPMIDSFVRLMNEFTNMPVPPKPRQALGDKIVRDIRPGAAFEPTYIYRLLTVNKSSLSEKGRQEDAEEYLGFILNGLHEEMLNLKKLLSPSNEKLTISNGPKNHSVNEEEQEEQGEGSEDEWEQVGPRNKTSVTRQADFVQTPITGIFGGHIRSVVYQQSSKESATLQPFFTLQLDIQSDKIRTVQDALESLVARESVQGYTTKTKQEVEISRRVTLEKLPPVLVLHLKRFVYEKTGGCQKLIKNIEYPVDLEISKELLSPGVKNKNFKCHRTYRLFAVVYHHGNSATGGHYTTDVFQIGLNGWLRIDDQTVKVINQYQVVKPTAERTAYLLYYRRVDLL
UniProt Q5T2D3, sequence (Q5T2D3 whole entry): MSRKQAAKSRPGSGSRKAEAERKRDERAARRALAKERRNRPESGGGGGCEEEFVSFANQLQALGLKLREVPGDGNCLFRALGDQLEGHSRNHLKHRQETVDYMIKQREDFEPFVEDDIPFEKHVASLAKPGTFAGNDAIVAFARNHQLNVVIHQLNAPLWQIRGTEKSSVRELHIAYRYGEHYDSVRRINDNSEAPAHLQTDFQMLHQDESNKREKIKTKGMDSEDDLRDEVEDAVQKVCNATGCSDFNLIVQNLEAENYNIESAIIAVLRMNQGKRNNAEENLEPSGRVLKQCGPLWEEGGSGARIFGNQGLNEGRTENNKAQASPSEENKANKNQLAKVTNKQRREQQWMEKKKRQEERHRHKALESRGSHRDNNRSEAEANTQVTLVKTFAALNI
UniProt P40818, sequence (P40818 whole entry): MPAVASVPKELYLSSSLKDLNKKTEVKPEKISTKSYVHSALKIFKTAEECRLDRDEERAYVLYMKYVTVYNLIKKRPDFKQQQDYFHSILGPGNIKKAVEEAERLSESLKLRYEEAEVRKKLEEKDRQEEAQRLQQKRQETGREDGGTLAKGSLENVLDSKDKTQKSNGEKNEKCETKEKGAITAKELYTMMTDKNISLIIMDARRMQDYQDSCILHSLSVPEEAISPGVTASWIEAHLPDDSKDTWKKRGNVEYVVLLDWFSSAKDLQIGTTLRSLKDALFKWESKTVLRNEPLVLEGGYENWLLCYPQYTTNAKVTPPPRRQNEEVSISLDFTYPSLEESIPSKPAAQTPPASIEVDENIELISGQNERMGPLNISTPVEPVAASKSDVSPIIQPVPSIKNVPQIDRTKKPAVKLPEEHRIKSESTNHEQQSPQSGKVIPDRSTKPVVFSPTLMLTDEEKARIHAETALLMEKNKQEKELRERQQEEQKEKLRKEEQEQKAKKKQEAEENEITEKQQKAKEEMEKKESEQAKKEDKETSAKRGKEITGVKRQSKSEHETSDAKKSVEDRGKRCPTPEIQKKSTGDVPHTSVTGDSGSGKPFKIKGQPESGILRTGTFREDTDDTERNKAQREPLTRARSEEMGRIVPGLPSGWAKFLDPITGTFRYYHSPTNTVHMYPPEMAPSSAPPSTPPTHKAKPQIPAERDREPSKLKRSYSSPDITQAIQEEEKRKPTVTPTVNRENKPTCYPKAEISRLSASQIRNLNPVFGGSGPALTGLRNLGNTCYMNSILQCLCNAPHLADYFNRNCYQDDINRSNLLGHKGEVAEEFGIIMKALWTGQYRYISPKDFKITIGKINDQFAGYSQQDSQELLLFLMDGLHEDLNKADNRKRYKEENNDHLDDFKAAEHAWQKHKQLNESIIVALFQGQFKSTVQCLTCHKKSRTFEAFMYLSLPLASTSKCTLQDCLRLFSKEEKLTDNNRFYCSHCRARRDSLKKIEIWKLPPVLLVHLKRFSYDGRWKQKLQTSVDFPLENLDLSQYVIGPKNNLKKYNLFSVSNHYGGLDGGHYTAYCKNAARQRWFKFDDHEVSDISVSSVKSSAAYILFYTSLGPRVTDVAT
UniProt O00303, sequence (O00303 whole entry): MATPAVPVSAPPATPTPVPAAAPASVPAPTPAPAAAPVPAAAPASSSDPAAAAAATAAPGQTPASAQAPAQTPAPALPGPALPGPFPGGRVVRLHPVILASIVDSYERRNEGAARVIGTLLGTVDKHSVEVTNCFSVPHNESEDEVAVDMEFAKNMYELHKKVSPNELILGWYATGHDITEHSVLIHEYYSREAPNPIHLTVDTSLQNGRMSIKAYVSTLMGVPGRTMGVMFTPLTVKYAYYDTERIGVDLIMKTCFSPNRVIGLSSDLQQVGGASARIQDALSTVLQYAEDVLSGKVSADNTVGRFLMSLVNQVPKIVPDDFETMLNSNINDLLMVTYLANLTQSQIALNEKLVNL

| Target | log2 ratio of Biotin-Ahx-Ub-VS probe labelling |
| --- | --- |
| USP48 (UniProt Q86UV5) | -0.157 (inactive) |
| FAM105A (UniProt Q9NUU6) | -0.0183 (inactive) |
| USP10 (UniProt Q14694) | -0.166 (inactive) |
| UniProt O00487 | 0.0337 (inactive) |
| USP46 (UniProt P62068) | -0.289 (inactive) |
| UniProt Q9UGI0 | -0.451 (inactive) |
| USP28 (UniProt Q96RU2) | -0.0634 (inactive) |
| USP5 (UniProt P45974) | 0.084 (inactive) |
| USP12 (UniProt O75317) | -0.0752 (inactive) |
| USP8 (UniProt P40818) | -0.266 (inactive) |
| MINDY4 (UniProt Q4G0A6) | 0.0365 (inactive) |
| PSMD7 (UniProt P51665) | -0.579 (inactive) |
| PRPF8 (UniProt Q6P2Q9) | 0.0584 (inactive) |
| UniProt Q70EL2 | 0.0417 (inactive) |
| USP4 (UniProt Q13107) | -0.154 (inactive) |
| YOD1 (UniProt Q5VVQ6) | -0.198 (inactive) |
| EIF3H (UniProt O15372) | -0.189 (inactive) |
| OTUD7B (UniProt Q6GQQ9) | -4.49 (active) |
| EIF3F (UniProt O00303) | -0.0817 (inactive) |
| UniProt Q5T2D3 | -0.17 (inactive) |

Same assay, conditions: compound concentration: 200uM; treatment time: 3 h

| Target | log2 ratio of Biotin-Ahx-Ub-VS probe labelling |
| --- | --- |
| USP48 (UniProt Q86UV5) | -0.225 (inactive) |
| FAM105A (UniProt Q9NUU6) | 0.114 (inactive) |
| USP10 (UniProt Q14694) | -0.00161 (inactive) |
| UniProt O00487 | -0.128 (inactive) |
| USP46 (UniProt P62068) | -0.565 (inactive) |
| UniProt Q9UGI0 | -1.5 (active) |
| USP28 (UniProt Q96RU2) | -0.321 (inactive) |
| USP5 (UniProt P45974) | 0.198 (inactive) |
| USP12 (UniProt O75317) | -0.294 (inactive) |
| USP8 (UniProt P40818) | -0.144 (inactive) |
| MINDY4 (UniProt Q4G0A6) | 0.686 (inactive) |
| PSMD7 (UniProt P51665) | 0.371 (inactive) |
| PRPF8 (UniProt Q6P2Q9) | 0.0922 (inactive) |
| UniProt Q70EL2 | -0.242 (inactive) |
| USP4 (UniProt Q13107) | 0.0977 (inactive) |
| YOD1 (UniProt Q5VVQ6) | -0.139 (inactive) |
| EIF3H (UniProt O15372) | -0.0524 (inactive) |
| OTUD7B (UniProt Q6GQQ9) | -5.43 (active) |
| EIF3F (UniProt O00303) | 0.103 (inactive) |
| UniProt Q5T2D3 | -0.0768 (inactive) |
